Results filed as inconclusive are left out. Calls of active or inactive are those of the source. The calls were made as follows, unless noted: active = hit-call score of the fitted dose curve at least 0.9, where 1 is the maximum; inconclusive = response in the unintended direction; inactive = score below 0.9.
Tests used:
[1] = target: human Ephrin type-A Receptor 2 (EphA2), EPHA2 (gene 1969) (UniProt P29317); assay: NVS_ENZ_hEphA2: NovaScreen (NVS) Enzymatic Assay for human Ephrin type-A Receptor 2 (EphA2) (AID 2283155)
Method in brief: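 Enzyme activity of recombinant EphA2 read by fluorescence after mobility-shift separation, 1 h after dosing. Chemicals first tested at 25 uM (duplicate); those passing threshold run as concentration series, top 50 uM, single replicate, relative to DMSO.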

[2] = target: human Fibroblast Growth Factor Receptor 1 (FGFR1), FGFR1 (gene 2260) (UniProt P11362); assay: NVS_ENZ_hFGFR1: NovaScreen (NVS) Enzymatic Assay for human Fibroblast Growth Factor Receptor 1 (FGFR1) (AID 2283159)
Method in brief: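 Cell-free recombinant kinase with fluorescent substrate, product separated by electrophoretic mobility shift; read 1 hour after dosing, loss of signal relative to DMSO. Initial screen in duplicate at 25 uM, actives followed in concentration series.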

[3] = target: human c-Jun N-terminal Kinases (JNK2), MAPK9 (gene 5601) (UniProt P45984); assay: NVS_ENZ_hJNK2: NovaScreen (NVS) Enzymatic Assay for human c-Jun N-terminal Kinases (JNK2) (AID 2283171)
Method in brief: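 Chemicals first tested in duplicate at 25 uM, then in singleton concentration series up to 50 uM, against extracted JNK2 enzyme. Activity loss read by fluorescence with mobility-shift separation 1 h post-dose; DMSO baseline.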

[4] = target: Mitogen-activated protein kinase 3 (Homo sapiens) (UniProt P27361); assay: NVS_ENZ_hMAPK3: NovaScreen (NVS) Enzymatic Assay for human Mitogen-Activated Protein Kinase 3 (MAPK 3) (AID 2283177)
Method in brief: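 Chemicals were first tested in duplicate at 25 uM, with hits re-run as concentration series (max 50 uM). Recombinant enzyme activity, measured 1 h post-dose in a cell-free format, was read by fluorescence/mobility shift relative to DMSO.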

[5] = target: human MET Proto-Oncogene, Receptor Tyrosine Kinase (MET), MET (gene 4233) (UniProt P08581); assay: NVS_ENZ_hMet: NovaScreen (NVS) Enzymatic Assay for human MET Proto-Oncogene, Receptor Tyrosine Kinase (MET) (AID 2283180)
Method in brief: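 Hits from a 25 uM duplicate screen were retested in concentration series up to 50 uM. Enzyme activity was measured by fluorescence after electrophoretic separation of product from substrate, 1 h after compound addition, relative to DMSO.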

[6] = target: human Mitogen- and Stress-activated Protein Kinase-1 (Msk1), RPS6KA5 (gene 9252) (UniProt O75582); assay: NVS_ENZ_hMsk1: NovaScreen (NVS) Enzymatic Assay for human Mitogen- and Stress-activated Protein Kinase-1 (Msk1) (AID 2283187)
Method in brief: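 Chemicals first run in duplicate at 25 uM, with actives followed up in singleton concentration series to 50 uM maximum. Enzyme activity came from substrate/product mobility-shift separation with fluorescence detection after 1 h incubation of the recombinant protein.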

[7] = target: human Phosphodiesterase 4A1 (PDE4A1), PDE4A (gene 5141) (UniProt P27815); assay: NVS_ENZ_hPDE4A1: NovaScreen (NVS) Enzymatic Assay for human Phosphodiesterase 4A1 (PDE4A1) (AID 2283191)
Method in brief: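 Fluorescent substrate turnover by recombinant PDE4A1 read after 1 h by mobility-shift separation. Primary duplicate screen at 25 uM; hits retested in concentration series with a 50 uM maximum, relative to DMSO.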

[8] = target: human Phosphodiesterase 5 (PDE5), PDE5A (gene 8654) (UniProt O76074); assay: NVS_ENZ_hPDE5: NovaScreen (NVS) Enzymatic Assay for human Phosphodiesterase 5 (PDE5) (AID 2283194)
Method in brief: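 Screening began in duplicate at 25 uM, with actives taken into concentration-response. Enzyme activity of recombinant PDE5 toward its substrate was measured at 1 h by fluorescence mobility-shift detection, relative to DMSO controls.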

[9] = target: Tyrosine-protein phosphatase non-receptor type 14 (Homo sapiens) (UniProt Q15678); assay: NVS_ENZ_hPTPN14: NovaScreen (NVS) Enzymatic Assay for human Protein Tyrosine Phosphatase Non-receptor Type 14 (PTPN14) (AID 2283206)
Method in brief: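 Fluorescent substrate turnover by recombinant human PTPN14 was measured 0.5 h after compound addition, with substrate and product separated by mobility shift. Single-point screening at 25 uM, then concentration-response up to 50 uM for chemicals meeting threshold (e.g., 30% inhibition).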

[10] = target: human Protein Tyrosine Phosphatase Receptor Type M (PTPRM), PTPRM (gene 5797) (UniProt P28827); assay: NVS_ENZ_hPTPRM: NovaScreen (NVS) Enzymatic Assay for human Protein Tyrosine Phosphatase Receptor Type M (PTPRM) (AID 2283215)
Method in brief: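 Read-out is fluorescence after electrophoretic separation of substrate and product, taken 1.33 h post-dosing with recombinant enzyme. Compounds screened at 25 uM in duplicate, then concentration series for actives; activity as signal loss relative to DMSO.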

[11] = target: human SRC Proto-Oncogene, Non-receptor Tyrosine Kinase (SRC), SRC (gene 6714) (UniProt P12931); assay: NVS_ENZ_hSRC: NovaScreen (NVS) Enzymatic Assay for human SRC Proto-Oncogene, Non-receptor Tyrosine Kinase (SRC) (AID 2283223)
Method in brief: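 Compounds passing 30% inhibition at 25 uM (duplicate) were titrated to a top concentration of 50 uM. Enzyme activity read by fluorescence with mobility-shift substrate/product separation after 1 h; DMSO baseline.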

[12] = system: bovine Histamine 1 Receptor (H1), gene 281231; assay: NVS_GPCR_bH1: NovaScreen (NVS) G Protein-Coupled Receptor Assay for bovine Histamine 1 Receptor (H1) (AID 2283246)
Method in brief: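 Hits from a 25 uM duplicate primary screen were retested in concentration series (top 50 uM); binding measured as scintillation-counted displacement of radioligand from bovine cerebellar membranes after 1 h, normalised to DMSO.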

[13] = target: rat Glutamate Metabotropic Receptor 5 (MGluR5), Grm5 (gene 24418) (UniProt P31424); assay: NVS_GPCR_rmMGluR5: NovaScreen (NVS) G Protein-Coupled Receptor Assay for rat Glutamate Metabotropic Receptor 5 (MGluR5) (AID 2283307)
Method in brief: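 Compounds first screened in duplicate at 25 uM, then in concentration series up to 50 uM if over threshold. Radioligand displacement on rat whole-brain membranes, filtration and scintillation counting after 1.5 h; binding loss relative to DMSO.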

[14] = target: rat Oxytocin Receptor (OXT), Oxtr (gene 25342) (UniProt P70536); assay: NVS_GPCR_rOXT: NovaScreen (NVS) G Protein-Coupled Receptor Assay for rat Oxytocin Receptor (OXT) (AID 2283330)
Method in brief: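 Binding to rat uterine membrane receptor was followed by scintillation counting of filter-trapped radioligand after 1 h. A 25 uM duplicate single-point screen preceded concentration series with a top of 50 uM. Signal loss was analysed relative to DMSO.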

[15] = target: Norway rat Vesicular Monoamine Transporter (VMAT2), neurotransmitter transporter, Slc18a2 (gene 25549) (UniProt Q01827); assay: NVS_TR_rVMAT2: NovaScreen (NVS) Transporter Assay for Norway rat Vesicular Monoamine Transporter (VMAT2), neurotransmitter transporter (AID 2283376);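 also: actives lower the bound radioligand signal below the DMSO level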
Method in brief: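 Filter-based scintillation counting of radioligand bound to rat forebrain-derived VMAT2 protein, cell-free, 1 h post-dose. Signal loss relative to DMSO control scored; single-concentration duplicate screen (25 uM) followed by concentration-response testing of actives.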

[16] = read-out: Fatty Acid-Binding Protein 1 (FABP1), FABP1 (gene 2168); assay: LTEA_HepaRG_FABP1: Life Technologies and Expression Analysis (LTEA) Assay for Fatty Acid-Binding Protein 1 (FABP1) using HepaRG (AID 2283494; active = hit-call score of the fitted dose curve at least 0.9, where 1 is the maximum; inactive = score below 0.9); details: mRNA level, 48 h; actives raise or lower the signal
Method in brief: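 qRT-PCR readout of FABP1 transcript (normalized to three housekeeping genes) after 48 h chemical exposure of HepaRG cells; eight concentrations, half-log steps, max 100 uM, 0.5% DMSO vehicle; gain or loss fitted relative to DMSO baseline.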

[17] = read-out: Hypoxia-inducible factor 1-alpha (Homo sapiens) (UniProt Q16665); assay: LTEA_HepaRG_HIF1A: Life Technologies and Expression Analysis (LTEA) Assay for Hypoxia-inducible factor 1 (HIF1A) Trancription factor using HepaRG (AID 2283503; active = hit-call score of the fitted dose curve at least 0.9, where 1 is the maximum; inactive = score below 0.9;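 also: HIF1A transcript by TaqMan qRT-PCR normalized to ACTB GAPDH and POLR2A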); details: mRNA level, 48 h; actives raise or lower the signal
Method in brief: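 Gain- or loss-of-signal HIF1A mRNA changes are fitted against a DMSO baseline. HepaRG cultures receive eight concentrations, highest 100 uM, for 48 h in serum-free induction medium with 0.5% DMSO.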

[18] = CCTE_Mundy_HCI_hNP1_Pro_ResponderAvgInten: CCTE's Proliferation Assay in human neuroprogenitor cells, Mundy Lab (AID 2284224);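 also: human neural progenitor cells hNP1 derived from WA09 embryonic stem cells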
Method in brief: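 Proliferation read as average intensity of BrdU-positive cells, imaged at 26.25 h post-dosing: chemical exposure started after 40–44 h culture, BrdU during final 4 h, paraformaldehyde fixation. Positive-direction fit relative to DMSO.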

[19] = CCTE_Mundy_HCI_hNP1_Casp3_7: CCTE's Caspase-Glo 3/7 Assay in human neuroprogenitor cells for Apoptosis, Mundy Lab (AID 2284240; active = hit-call score of the fitted dose curve at least 0.9, where 1 is the maximum; inactive = score below 0.9)
Method in brief: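 Luminescent caspase-3/7 readout, 26.5 h post-dose, in human neural progenitor cells from WA09 embryonic stem cells. Cells grew 40–44 h at 37 °C, 5% CO2 before chemical addition. Activity analysed as signal increase over DMSO baseline.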

[20] = CCTE_Mundy_HCI_iCellGluta_NOG_NeuronCount: CCTE's Neurite Outgrowth Assay in iCellGluta cells for Neuron Count, Mundy Lab (AID 2284340);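 also: cells fixed about 48 h after compound addition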
Method in brief: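 Neuron count read by automated high-content imaging of Hoechst 33342 and betaIII-tubulin/Alexa Fluor-488 labelling in human iPSC glutamatergic neurons. Activity fitted relative to DMSO.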

Measured: outcome

human Mitogen- and Stress-activated Protein Kinase-1 (Msk1), RPS6KA5 (gene 9252), sequence (O75582 whole entry, looked up): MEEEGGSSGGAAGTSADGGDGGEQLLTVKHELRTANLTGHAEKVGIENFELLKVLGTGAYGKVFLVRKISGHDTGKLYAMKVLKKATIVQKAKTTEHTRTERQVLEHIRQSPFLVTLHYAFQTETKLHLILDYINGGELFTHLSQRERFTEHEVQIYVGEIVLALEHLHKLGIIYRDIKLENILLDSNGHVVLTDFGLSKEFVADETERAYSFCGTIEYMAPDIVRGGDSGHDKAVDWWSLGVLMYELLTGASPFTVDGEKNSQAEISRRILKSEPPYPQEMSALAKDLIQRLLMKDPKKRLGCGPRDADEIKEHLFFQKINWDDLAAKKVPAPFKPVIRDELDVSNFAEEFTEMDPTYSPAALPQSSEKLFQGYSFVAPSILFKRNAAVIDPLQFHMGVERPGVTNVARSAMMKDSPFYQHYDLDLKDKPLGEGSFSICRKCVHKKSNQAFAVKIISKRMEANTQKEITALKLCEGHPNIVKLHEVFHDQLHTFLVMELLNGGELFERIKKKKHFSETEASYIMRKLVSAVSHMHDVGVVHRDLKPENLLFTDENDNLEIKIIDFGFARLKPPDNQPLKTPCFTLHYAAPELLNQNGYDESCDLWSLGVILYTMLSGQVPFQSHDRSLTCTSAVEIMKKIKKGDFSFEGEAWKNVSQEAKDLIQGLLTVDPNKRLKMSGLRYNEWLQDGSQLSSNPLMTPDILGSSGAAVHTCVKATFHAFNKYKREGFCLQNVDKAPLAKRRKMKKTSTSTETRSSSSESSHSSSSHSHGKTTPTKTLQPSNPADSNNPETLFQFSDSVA
rat Glutamate Metabotropic Receptor 5 (MGluR5), Grm5 (gene 24418), sequence (P31424 whole entry, looked up): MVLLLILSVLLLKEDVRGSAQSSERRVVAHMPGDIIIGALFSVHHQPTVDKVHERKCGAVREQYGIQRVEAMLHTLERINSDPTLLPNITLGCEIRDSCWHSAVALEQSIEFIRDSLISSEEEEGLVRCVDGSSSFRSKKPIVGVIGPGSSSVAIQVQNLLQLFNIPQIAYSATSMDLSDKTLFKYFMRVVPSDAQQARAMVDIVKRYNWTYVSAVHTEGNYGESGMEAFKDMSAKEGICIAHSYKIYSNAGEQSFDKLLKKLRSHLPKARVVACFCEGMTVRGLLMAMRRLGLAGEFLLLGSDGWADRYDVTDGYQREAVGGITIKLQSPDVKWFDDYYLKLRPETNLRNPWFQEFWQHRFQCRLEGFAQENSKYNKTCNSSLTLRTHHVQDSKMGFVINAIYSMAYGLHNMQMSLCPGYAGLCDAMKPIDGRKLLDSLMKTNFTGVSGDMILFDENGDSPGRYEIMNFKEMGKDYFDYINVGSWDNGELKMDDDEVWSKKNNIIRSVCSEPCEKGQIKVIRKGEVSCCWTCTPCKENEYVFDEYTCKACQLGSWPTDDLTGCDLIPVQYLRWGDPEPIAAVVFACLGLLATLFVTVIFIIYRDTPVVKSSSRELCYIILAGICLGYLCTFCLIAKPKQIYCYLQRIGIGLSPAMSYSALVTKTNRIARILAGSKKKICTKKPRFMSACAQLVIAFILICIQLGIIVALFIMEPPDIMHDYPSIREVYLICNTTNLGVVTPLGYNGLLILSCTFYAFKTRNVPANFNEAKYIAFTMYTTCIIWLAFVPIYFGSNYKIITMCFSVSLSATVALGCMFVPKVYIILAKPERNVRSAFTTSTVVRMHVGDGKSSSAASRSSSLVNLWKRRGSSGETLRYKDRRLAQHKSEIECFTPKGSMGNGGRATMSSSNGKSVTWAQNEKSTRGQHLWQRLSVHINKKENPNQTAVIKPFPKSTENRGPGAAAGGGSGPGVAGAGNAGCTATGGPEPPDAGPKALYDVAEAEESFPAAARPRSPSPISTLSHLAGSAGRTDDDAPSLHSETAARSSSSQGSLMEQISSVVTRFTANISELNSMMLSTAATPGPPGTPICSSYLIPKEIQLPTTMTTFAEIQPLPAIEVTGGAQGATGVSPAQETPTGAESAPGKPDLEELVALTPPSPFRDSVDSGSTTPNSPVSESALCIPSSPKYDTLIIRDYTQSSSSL
rat Oxytocin Receptor (OXT), Oxtr (gene 25342), sequence (P70536 whole entry, looked up): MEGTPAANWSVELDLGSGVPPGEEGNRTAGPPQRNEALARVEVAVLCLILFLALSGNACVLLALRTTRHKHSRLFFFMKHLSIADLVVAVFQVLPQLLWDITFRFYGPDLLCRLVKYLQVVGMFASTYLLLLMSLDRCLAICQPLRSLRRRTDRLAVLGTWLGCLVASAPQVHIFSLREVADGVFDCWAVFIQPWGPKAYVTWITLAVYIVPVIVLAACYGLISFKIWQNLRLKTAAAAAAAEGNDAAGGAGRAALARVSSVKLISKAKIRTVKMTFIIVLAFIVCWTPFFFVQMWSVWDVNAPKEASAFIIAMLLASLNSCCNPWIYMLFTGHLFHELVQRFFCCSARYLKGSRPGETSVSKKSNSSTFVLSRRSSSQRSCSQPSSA
Hypoxia-inducible factor 1-alpha (Homo sapiens), sequence (Q16665 whole entry, looked up): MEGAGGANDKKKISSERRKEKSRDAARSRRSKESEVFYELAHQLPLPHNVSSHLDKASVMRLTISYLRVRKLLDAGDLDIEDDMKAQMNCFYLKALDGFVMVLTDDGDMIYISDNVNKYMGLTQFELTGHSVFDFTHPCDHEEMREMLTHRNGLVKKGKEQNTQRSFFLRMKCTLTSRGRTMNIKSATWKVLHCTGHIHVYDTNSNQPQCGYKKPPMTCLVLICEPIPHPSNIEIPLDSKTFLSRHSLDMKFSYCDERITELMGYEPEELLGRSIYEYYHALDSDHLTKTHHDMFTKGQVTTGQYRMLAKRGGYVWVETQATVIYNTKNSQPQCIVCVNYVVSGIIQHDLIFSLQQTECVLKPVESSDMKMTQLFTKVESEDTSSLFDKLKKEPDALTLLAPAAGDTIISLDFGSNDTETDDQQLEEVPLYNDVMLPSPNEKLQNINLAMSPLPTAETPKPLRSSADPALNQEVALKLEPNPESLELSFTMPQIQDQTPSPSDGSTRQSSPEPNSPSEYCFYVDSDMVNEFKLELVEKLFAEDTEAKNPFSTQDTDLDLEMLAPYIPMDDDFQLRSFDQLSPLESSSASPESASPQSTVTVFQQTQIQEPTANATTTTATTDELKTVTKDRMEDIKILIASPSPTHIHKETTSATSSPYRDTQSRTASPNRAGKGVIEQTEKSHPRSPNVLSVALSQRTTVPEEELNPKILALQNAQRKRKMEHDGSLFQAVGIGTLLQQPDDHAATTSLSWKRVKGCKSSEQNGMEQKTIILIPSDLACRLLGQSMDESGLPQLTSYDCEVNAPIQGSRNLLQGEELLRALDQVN
human SRC Proto-Oncogene, Non-receptor Tyrosine Kinase (SRC), SRC (gene 6714), sequence (P12931 whole entry, looked up): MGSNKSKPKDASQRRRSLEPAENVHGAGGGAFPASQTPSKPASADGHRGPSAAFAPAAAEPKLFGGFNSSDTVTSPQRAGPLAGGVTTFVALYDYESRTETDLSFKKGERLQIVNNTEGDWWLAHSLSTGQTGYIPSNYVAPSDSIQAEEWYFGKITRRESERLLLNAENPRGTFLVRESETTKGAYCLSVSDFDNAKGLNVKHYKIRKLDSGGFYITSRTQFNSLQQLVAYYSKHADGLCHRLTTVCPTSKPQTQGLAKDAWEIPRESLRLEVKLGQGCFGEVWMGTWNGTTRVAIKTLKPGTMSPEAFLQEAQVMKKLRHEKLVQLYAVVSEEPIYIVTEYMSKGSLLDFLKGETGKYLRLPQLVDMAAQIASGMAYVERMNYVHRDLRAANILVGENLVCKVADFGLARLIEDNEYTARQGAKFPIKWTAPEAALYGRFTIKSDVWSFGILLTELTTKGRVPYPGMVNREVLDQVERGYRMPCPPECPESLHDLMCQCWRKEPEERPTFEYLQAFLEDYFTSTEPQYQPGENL
human Fibroblast Growth Factor Receptor 1 (FGFR1), FGFR1 (gene 2260), sequence (P11362 whole entry, looked up): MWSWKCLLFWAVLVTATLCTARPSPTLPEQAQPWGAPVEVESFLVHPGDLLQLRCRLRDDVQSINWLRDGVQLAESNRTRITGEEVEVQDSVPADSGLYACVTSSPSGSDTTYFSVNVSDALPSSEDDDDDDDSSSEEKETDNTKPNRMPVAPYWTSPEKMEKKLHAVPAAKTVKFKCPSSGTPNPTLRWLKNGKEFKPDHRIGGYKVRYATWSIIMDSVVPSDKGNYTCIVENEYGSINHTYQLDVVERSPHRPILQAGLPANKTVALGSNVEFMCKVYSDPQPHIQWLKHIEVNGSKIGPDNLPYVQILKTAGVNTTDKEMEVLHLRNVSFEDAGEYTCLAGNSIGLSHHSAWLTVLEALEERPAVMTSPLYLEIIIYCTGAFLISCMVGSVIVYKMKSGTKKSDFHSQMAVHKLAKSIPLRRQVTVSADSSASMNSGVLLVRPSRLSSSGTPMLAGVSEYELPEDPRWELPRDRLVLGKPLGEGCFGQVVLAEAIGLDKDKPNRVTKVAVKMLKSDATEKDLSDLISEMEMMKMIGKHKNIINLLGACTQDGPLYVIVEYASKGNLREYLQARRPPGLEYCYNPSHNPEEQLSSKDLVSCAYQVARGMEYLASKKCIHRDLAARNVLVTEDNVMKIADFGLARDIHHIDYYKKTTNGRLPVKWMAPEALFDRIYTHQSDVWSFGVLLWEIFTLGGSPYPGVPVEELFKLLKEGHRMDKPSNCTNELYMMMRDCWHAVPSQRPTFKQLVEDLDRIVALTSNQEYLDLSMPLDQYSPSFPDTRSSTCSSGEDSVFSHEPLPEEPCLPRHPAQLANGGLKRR
human c-Jun N-terminal Kinases (JNK2), MAPK9 (gene 5601), sequence (P45984 whole entry, looked up): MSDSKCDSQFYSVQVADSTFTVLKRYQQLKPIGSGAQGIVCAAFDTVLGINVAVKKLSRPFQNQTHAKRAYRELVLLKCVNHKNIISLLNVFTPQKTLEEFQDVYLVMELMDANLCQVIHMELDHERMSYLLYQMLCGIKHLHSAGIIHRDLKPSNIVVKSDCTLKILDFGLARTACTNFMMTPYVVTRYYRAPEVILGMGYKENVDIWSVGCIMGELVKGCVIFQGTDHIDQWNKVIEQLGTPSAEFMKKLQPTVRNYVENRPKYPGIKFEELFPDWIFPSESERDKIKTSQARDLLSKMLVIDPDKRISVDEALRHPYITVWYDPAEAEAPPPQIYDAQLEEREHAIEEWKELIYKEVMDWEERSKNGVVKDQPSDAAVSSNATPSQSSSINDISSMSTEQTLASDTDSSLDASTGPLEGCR

N#CCCCCC#N
inactive: [1] | [2] | [3] | [4] | [5] | [6] | [7] | [8] | [9] | [10] | [11] | [12] | [13] | [14] | [15] | [16] | [17]

CNC(=N[N+](=O)[O-])NCC1CCOC1 (stereo not given)
inactive: [18] | [19] | [20]

Source: PubChem BioAssay (EPA / NIEHS)
